High-throughput results (PubChem)
Efflux pump inh = antifungal efflux pump inhibition, Nile Red retention; S. cerevisiae Candida pump triplex; inhibition, % at 10 µM; 330,000 compounds, 0.44% hits; AID 485275;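 active = plate passing quality check with inhibition over a set limit, or well fluorescence over plate mean plus 4 SD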;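 also: Nile Red retained in pooled yeast measured as flow cytometry median fluorescence; 0% = buffer negative control and 100% = Enniatin B positive control; higher means more Nile Red kept so more efflux inhibition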
GRK2 aptamer HTS = human GRK2 inhibition via aptamer displacement; P25098; inhibition of aptamer binding, % at 10 µM; AID 488847; bead flow cytometry, FAM-aptamer displacement from GRK2; 330,000 compounds, 0.59% hits;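 active = inhibition of aptamer binding above 40%, roughly 3 SD of noise, on plates passing a quality check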;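 also: median bead fluorescence of bound FAM aptamer so fluorescent compounds give negative values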
Target sequence (P25098 whole entry, looked up): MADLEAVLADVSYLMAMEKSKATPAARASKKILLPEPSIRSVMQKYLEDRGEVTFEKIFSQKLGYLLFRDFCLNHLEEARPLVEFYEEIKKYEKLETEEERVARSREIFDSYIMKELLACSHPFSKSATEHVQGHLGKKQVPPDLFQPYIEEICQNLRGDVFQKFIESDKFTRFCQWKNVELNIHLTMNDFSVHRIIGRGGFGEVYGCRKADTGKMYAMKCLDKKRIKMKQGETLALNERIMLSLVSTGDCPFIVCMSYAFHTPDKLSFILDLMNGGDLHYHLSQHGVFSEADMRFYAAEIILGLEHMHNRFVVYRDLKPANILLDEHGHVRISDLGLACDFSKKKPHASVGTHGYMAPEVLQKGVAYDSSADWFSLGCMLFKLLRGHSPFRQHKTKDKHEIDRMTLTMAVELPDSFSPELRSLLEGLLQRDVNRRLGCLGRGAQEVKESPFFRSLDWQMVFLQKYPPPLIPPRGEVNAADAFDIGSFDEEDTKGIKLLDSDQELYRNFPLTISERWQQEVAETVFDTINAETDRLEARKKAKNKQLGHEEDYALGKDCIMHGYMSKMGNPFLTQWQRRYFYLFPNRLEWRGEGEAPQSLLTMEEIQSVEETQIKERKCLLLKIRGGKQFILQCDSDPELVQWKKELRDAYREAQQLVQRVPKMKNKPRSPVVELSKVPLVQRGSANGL
ALR H2O2 inh = inhibitors of human sulfhydryl oxidase ALR. P55789. purified ALR, DTT oxidation, H2O2 HRP-luminol luminescence. inhibition, % (no concentration beside the values). 290,000 compounds, 3.8% hits;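 active = mean replicate inhibition above about 79%, with every replicate also reaching it, limit read from the data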
Rtt109 HAT inh = blocks Candida albicans Rtt109/Vps75 acetyltransferase activity | Q5AAJ8 | purified Rtt109/Vps75, ThioGlo CoA-SH fluorescence, 4 h | inhibition, % at 34.9 µM | 330,000 compounds, 0.16% hits | AID 540336;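 active = inhibition of at least 50% in every replicate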
HDAC3 inh = human HDAC3 inhibition | recombinant HDAC3, fluorogenic peptide/trypsin coupled, fluorescence | inhibition, % at 8.3 µM | 320,000 compounds, 0.15% hits | AID 2718; in the data active = inhibition above about 26%, passing the limit was not always enough
Rce1 inh = yeast Ras-converting enzyme inhibition. AID 2563. Q03530. calls only. 290,000 compounds, 0.27% hits. yeast membranes, quenched prenylated peptide cleavage fluorescence;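 active = fall in fluorescence gain of 50% or more versus controls, with final raw signal at or below 3038400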;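 also: plate controls were neutral control wells for no effect and wells lacking membranes for full effect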
An asterisk follows results filed as active; i = inactive; . = no result shown. Sampled rows, rich in hits. Any-hit rate of the full collection: about 4.5%.

SMILES | Efflux pump inh | GRK2 aptamer HTS | ALR H2O2 inh | Rtt109 HAT inh | HDAC3 inh | Rce1 inh
COc1cc(/C(C)=N/NC(=O)C(O)(c2ccccc2)c2ccccc2)ccc1O | 0 | 0 | 98* | -21 | 0 | i
O=C(NCc1cccnc1)C(=O)NCC(c1ccco1)N1CCN(c2ccc(F)cc2)CC1 (stereo not drawn) | 0 | 0 | 86* | . | -2 | i
COc1ccc(OC)c(S(=O)(=O)N(C(C)=O)c2ccc3oc(=O)sc3c2)c1 | 0 | 0 | 9 | -4 | 6 | i
CN(C)NC(=O)c1ccsc1NC(=O)c1ccc(S(=O)(=O)N2CCCC2)cc1 | 0 | 0 | 87* | -4 | 6 | i
Cc1cccc(CN2C(=O)N/C(=C/c3cc(C)n(-c4ccccn4)c3C)C2=O)c1 | 0 | 0 | -3 | 13 | 15 | i
O=[N+]([O-])c1cc(S(=O)(=O)C(F)(F)F)ccc1Sc1nc2ccccc2[nH]1 | 0 | 0 | 91* | 13 | -1 | i
O=C(Oc1ccc(Cl)cc1N1C(=O)CCC1=O)c1ccco1 | 0 | 0 | 25 | 0 | 34* | i
COc1ccc(Nc2cc(C(=O)NCCCN3CCOCC3)c3ccccc3n2)c(OC)c1 | 0 | 32 | . | . | 3 | i
Cc1ccc(CN2CC(C(=O)NCCC3=CCCCC3)CC2=O)cc1 (stereo not drawn) | 0 | 1 | -7 | -6 | 0 | .
CCOc1ccc(C(=O)CSCC(=O)O)cc1 | 0 | 0 | 98* | -14 | 17 | i
Clc1ccccc1Cn1nnc2ccccc21 | 0 | 0 | -2 | -5 | 4 | i
CC(C)C(=O)Nc1nnc(CCN2CCCCC2)s1 | 0 | 0 | -10 | 52* | 1 | i
C=CCn1c(SCC(=O)N2CCCCC2)nnc1-c1ccncc1 | 0 | 4 | 0 | 11 | 6 | i
CCOc1ccc(NC(=O)CCS(=O)(=O)c2ccc3c(c2)CCCN3C(C)=O)cc1 | 0 | 4 | -11 | -8 | -9 | i
CCn1c(C)nnc1SCC(=O)Nc1ccc(N2CCOCC2)cc1 | 0 | 3 | 88* | 0 | -4 | i
O=C(O)/C=C/c1cnn(-c2ccccc2)c1 | . | . | . | 5 | . | i
Cc1cc(C)nc(N2CCN(CC(=O)NCc3ccccc3)CC2)n1 | 1 | 1 | 2 | -4 | -5 | i
COc1ccc(O)c(/C=C(\C#N)C(=O)Nc2cccnc2)c1 | 0 | 0 | 98* | -20 | 7 | i
Cc1cccc(NC(=O)CSc2nccn2C)c1 | 0 | 0 | 100* | -1 | -9 | i
Nc1nonc1-n1nnc(C(=O)N/N=C/c2ccc(OCc3ccccc3)cc2)c1COc1ccc(F)cc1 | 0 | 0 | -8 | -10 | -1 | i
Nc1c(/C=C2/C=CC(=O)C(O)=C2)c(=O)nc2sc(CC(=O)N3CCCCC3)nn12 | 0 | 41* | 99* | -2 | 7 | i
CCC(=O)N1CCN=C1SCc1cccc(F)c1 | 0 | 3 | 97* | 14 | 1 | i
COc1cc(-c2nc(-c3ccccc3)c(-c3ccc(F)cc3)[nH]2)cc2c1OCO2 | 0 | 0 | . | 0 | -2 | i
Cc1ccc(NC(=O)CSCC(=O)Nc2ccccc2N2CCCC2)cc1 | 0 | 4 | 99* | -2 | -1 | i
Cc1cc(C)n2nc(C(=O)OCC(=O)NCc3ccc(F)cc3)nc2n1 | 0 | 0 | 37 | 1 | -2 | .
SMILES | Efflux pump inh | GRK2 aptamer HTS | ALR H2O2 inh | Rtt109 HAT inh | HDAC3 inh | Rce1 inh
O=C(CCN1C(=O)c2ccccc2S1(=O)=O)N1CCN(c2cccc(Cl)c2)CC1 | 0 | 1 | -2 | 2 | -7 | i
C/C=C\C(=O)Nc1cccc(C2=NOC3(C2)C[C@@H](C(N)=O)N(C(=O)C2(C)CC2)C3)c1 (stereo partly drawn) | 0 | 1 | . | 3 | 2 | i
Cc1nc2cc(NC(=O)c3ccco3)ccc2n1C | 0 | 4 | 0 | -4 | -3 | .
COc1ccc(N(CC(=O)NCCSc2ccccn2)S(=O)(=O)c2ccccc2)c(OC)c1 | 0 | 3 | -31 | 4 | 3 | i
Oc1ccc2c(c1)oc1cc(O)ccc12 | 0 | 2 | 99* | 4 | 10 | i
Cn1c(=O)[nH]c(=O)c2c1nc(SCCN1CCOCC1)n2CCCc1ccccc1 | 0 | 1 | -12 | 0 | 0 | i
COc1ccc(CCNC(=O)CCCOc2ccc(Cl)cc2)cc1OC | 0 | 0 | -12 | -4 | -2 | i
